From the supplement of paper PMC11732987, “Enantioselective OTUD7B fragment discovery through chemoproteomics screening and high-throughput optimisation” (Communications Chemistry, 2025)

Columns and labels:
Experiment in all cases: log2 ratio of Biotin-Ahx-Ub-VS probe labelling (fragment/DMSO); higher = less target engagement (more negative = stronger competition), active = hit call of the paper (q ≤ 0.05, log2 ratio ≤ -1)
Conditions in all cases: compound concentration: 200 uM; treatment time: 3 h
USP34 = USP34 (UniProt Q70CQ2)
In short: (§1)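 HEK293T lysate in Tris/CHAPS/IGEPAL buffer with protease inhibitors (495 µg per sample) was given fragment at 200 µM or vehicle for 3 h, in triplicate. It then received Biotin-Ahx-Ub-VS at 0.5 µM final for 1 h. Labelled DUBs were NeutrAvidin-enriched, digested with LysC and trypsin, and run by diaPASEF LC-MS/MS. Values are average log2 fragment/vehicle ratios by unpaired t-test on global-median-normalised Spectronaut quantities of proteins with ≥2 unique peptides.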

USP36 = target: T1, USP36 (UniProt Q9P275)
T1 sequence (whole entry): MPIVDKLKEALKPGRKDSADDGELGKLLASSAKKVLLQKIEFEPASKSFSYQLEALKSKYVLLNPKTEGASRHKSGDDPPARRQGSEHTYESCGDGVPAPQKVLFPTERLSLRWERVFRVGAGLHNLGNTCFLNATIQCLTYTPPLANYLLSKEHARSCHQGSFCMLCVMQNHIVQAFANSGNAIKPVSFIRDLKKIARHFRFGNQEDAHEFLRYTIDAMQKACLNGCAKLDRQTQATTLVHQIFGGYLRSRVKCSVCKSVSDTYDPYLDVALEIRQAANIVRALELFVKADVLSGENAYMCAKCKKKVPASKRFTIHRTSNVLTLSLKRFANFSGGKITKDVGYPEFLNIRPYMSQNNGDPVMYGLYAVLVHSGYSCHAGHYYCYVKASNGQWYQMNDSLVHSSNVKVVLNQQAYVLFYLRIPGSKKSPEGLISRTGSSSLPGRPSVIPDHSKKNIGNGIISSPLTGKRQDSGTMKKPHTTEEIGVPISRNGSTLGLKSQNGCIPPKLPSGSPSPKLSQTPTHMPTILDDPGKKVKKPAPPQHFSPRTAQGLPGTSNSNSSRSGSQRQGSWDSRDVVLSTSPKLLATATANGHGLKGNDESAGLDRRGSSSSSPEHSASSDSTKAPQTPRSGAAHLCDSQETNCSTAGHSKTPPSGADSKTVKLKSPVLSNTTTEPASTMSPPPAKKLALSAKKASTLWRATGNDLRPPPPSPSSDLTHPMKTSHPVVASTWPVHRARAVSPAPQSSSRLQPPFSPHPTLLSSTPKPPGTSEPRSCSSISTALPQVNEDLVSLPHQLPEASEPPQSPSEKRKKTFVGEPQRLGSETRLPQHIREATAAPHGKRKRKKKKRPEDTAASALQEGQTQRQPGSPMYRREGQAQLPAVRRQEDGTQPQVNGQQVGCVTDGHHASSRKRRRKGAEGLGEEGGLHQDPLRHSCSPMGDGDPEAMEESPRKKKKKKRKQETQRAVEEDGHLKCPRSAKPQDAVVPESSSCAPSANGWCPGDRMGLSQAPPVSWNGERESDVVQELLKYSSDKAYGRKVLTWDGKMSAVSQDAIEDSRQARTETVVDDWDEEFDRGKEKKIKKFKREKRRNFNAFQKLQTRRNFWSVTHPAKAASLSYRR
In short: as §1

USP38 = target: T2, USP38 (UniProt Q8NB14)
T2 sequence (whole entry): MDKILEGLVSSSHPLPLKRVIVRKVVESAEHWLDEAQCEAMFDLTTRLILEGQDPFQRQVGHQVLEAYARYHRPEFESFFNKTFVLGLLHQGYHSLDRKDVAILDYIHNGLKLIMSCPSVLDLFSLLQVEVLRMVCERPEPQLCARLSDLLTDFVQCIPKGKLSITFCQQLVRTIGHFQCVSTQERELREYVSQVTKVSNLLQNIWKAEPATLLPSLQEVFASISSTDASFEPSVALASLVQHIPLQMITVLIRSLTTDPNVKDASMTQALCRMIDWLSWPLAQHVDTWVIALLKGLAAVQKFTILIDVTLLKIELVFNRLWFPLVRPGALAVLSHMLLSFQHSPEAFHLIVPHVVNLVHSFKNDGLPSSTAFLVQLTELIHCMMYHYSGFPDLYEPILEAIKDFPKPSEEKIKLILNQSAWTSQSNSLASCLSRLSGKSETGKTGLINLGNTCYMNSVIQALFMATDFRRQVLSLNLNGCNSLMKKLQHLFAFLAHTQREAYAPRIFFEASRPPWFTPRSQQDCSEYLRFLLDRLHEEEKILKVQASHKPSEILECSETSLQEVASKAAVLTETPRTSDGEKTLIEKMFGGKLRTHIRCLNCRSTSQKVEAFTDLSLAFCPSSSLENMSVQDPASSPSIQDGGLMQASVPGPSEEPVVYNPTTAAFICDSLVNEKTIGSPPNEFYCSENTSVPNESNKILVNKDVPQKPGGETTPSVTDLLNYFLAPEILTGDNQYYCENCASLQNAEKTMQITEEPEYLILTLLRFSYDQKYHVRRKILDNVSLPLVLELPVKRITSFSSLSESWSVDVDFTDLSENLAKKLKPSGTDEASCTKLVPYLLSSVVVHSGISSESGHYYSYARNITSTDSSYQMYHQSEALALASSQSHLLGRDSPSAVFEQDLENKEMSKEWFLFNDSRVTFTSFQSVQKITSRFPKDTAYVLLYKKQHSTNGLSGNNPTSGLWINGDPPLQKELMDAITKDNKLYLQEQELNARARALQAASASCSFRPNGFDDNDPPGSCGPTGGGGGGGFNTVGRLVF
In short: as §1

USP39 = target: T3, USP39 (UniProt Q53GS9)
T3 sequence (whole entry): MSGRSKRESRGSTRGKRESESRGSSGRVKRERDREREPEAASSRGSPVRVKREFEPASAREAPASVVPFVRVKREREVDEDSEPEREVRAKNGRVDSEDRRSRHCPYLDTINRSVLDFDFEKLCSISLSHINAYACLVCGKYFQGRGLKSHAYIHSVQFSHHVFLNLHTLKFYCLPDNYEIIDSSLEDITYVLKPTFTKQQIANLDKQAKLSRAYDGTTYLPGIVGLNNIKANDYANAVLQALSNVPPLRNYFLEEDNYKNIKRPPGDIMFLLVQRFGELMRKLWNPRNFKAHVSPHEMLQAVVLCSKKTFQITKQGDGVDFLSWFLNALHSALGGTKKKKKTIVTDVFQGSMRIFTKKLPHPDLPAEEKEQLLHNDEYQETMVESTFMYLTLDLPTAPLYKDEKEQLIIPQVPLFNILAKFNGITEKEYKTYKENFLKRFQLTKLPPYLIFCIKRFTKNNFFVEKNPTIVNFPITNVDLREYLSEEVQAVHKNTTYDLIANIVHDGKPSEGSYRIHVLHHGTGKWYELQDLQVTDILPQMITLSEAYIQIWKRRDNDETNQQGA
In short: as §1

USP4 = target: T4, USP4 (UniProt Q13107)
T4 sequence (whole entry): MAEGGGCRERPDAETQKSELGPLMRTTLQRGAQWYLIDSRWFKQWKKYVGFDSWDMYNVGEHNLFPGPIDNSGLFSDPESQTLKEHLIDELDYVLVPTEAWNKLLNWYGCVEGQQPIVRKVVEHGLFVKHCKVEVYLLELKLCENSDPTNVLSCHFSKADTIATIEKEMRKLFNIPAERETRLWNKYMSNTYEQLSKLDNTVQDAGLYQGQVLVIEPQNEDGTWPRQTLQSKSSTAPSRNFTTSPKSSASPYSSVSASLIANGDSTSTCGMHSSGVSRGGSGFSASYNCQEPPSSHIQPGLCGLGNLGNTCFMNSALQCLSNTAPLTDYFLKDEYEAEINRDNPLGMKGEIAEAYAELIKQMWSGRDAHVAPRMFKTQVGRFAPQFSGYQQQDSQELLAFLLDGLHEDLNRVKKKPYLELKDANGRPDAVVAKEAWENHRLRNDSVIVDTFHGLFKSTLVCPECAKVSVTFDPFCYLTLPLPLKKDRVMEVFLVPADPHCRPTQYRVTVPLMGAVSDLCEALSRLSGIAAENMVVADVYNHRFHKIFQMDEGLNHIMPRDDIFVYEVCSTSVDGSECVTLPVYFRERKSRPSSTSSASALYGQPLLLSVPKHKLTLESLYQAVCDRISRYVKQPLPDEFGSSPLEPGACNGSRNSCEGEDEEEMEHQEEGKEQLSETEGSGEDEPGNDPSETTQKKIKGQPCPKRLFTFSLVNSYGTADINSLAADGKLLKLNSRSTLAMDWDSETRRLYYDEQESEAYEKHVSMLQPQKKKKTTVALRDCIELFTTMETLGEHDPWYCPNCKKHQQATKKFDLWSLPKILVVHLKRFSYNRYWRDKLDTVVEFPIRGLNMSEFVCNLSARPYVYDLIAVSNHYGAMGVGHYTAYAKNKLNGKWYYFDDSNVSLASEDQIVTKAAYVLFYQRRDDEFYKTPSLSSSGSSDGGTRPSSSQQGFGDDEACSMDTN
In short: as §1

Measured: log2 ratio of Biotin-Ahx-Ub-VS probe labelling

Chain of USP34 (Q70CQ2 whole entry, the tested form may be a part): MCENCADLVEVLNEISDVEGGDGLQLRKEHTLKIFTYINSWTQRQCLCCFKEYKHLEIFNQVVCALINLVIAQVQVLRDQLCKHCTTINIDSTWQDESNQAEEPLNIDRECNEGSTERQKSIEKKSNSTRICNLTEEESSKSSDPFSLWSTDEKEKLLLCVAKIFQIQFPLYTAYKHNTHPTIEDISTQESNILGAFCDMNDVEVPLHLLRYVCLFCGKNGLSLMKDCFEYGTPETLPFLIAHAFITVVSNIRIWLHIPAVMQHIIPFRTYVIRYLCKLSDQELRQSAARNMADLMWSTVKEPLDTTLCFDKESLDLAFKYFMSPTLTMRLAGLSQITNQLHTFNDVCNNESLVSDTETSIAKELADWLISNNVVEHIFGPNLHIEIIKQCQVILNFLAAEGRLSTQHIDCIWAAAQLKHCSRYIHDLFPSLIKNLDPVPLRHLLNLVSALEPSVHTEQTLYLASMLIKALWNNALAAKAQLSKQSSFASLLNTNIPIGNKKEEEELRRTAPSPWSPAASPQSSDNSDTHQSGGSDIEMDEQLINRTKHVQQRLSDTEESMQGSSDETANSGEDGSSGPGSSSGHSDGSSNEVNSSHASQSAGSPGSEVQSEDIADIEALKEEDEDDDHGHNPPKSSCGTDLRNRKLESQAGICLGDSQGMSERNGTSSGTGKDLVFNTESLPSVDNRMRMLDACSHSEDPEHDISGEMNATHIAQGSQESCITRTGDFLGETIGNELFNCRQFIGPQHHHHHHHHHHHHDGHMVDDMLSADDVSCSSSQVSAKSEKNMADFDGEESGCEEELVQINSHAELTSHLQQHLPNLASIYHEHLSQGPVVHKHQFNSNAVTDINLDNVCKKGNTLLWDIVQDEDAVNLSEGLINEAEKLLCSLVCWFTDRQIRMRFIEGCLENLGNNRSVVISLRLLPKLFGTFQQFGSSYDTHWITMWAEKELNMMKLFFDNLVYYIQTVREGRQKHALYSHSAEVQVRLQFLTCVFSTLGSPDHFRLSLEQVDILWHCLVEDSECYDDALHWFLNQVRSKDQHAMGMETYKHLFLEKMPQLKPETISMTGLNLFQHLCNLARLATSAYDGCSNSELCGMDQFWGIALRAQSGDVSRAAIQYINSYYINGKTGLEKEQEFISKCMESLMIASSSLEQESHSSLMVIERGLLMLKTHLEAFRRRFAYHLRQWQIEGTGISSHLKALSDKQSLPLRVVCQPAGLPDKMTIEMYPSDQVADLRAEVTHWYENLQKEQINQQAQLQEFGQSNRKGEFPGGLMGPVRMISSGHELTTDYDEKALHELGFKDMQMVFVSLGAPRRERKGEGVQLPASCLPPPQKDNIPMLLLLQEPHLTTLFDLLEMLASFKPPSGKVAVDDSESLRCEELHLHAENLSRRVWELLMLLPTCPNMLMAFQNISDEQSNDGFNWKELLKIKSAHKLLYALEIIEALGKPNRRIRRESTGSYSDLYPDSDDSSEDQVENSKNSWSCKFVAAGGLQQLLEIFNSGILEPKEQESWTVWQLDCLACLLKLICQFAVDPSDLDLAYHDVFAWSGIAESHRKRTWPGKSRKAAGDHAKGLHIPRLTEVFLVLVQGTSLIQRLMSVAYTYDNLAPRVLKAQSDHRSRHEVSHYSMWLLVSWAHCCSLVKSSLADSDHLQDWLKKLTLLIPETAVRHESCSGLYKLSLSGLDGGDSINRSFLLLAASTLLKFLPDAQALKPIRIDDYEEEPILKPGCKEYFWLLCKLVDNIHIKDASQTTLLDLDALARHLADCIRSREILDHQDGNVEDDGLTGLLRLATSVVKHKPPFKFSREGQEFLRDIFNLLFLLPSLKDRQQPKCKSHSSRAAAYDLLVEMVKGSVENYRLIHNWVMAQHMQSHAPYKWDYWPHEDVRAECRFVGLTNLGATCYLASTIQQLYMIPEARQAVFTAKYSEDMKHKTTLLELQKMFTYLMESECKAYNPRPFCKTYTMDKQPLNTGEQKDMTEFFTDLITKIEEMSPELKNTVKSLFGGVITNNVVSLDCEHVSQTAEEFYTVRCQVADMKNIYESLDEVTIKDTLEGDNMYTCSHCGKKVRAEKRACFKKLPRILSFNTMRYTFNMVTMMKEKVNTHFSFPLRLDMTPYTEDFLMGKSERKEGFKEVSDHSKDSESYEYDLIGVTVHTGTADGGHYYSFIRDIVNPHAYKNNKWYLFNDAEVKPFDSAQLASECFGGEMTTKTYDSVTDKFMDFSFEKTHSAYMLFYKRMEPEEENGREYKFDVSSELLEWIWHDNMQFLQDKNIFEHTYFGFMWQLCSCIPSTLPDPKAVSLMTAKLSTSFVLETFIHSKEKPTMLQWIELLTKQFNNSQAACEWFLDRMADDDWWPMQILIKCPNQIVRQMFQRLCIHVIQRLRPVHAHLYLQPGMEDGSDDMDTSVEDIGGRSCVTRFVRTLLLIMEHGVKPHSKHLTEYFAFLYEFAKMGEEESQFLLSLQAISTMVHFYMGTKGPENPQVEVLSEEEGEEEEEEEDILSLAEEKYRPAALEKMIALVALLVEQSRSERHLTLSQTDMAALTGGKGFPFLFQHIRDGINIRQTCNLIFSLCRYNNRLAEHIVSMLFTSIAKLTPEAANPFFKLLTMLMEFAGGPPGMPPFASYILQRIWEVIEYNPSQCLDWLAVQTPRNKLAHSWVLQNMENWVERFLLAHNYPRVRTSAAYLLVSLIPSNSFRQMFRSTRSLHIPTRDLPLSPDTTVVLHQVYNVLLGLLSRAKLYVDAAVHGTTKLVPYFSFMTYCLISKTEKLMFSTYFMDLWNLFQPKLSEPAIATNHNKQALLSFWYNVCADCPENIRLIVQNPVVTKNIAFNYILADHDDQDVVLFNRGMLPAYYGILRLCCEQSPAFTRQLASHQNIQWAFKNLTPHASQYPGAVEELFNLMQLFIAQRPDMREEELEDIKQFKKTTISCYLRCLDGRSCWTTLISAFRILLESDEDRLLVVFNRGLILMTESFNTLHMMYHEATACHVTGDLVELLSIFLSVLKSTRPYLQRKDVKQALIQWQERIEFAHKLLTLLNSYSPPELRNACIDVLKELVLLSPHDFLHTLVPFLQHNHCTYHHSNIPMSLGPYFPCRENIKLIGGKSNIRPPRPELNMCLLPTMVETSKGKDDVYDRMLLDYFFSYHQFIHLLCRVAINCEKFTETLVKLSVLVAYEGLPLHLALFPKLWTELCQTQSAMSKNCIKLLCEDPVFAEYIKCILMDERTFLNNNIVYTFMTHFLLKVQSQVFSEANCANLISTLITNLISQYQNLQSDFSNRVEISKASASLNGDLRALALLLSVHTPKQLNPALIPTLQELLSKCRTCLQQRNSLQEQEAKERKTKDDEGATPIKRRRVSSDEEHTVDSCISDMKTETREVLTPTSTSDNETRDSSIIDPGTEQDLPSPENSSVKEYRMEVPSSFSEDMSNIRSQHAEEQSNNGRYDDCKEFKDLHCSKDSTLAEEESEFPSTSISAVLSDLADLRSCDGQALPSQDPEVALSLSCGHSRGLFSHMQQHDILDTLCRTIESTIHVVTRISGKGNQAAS

O=C(CCl)NCCc1ccc2c(c1)OCCO2
inactive: USP34 -0.523 | USP36 -0.0707 | USP38 -0.0664 | USP39 -0.16 | USP4 -0.295
